Assay outcomes (PubChem)
NS1 function inh = blocks influenza NS1 protein function; Potency, µM (top dose mostly 46.1 µM), for the others: top-dose activity, positive = more growth; 270,000 compounds, 0.4% hits; AID 2326; also: actives are rising curves; nearly all actives have a fitted effect of over 50% in size
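Read-out: OD600 growth recovery of NS1-expressing budding yeast. Cells grown overnight at 30C in -URA glucose medium, washed, resuspended and diluted 1:100 in 2% galactose assay medium, pH 6.0. Same strain lacking NS1 served as positive control.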
Pf growth 48h = P. falciparum growth inhibition at 48 hours (one generation). 310,000 compounds, 5.9% hits. AID 504832. P. falciparum luciferase growth in erythrocytes, 48 h. Potency, µM (doses to about 28.7 µM), without a hit: at the top dose activity change, negative = inhibition, most hits filed as inhibitors; active = well fitted inhibition curve with a large enough effect; inconclusive = small, poorly fitted or top-dose-only effect, or another doubt; inactive = no such curve, though single readings can be large or run the other way; also: % is scaled to controls: 0 for no effect and ±100 for the full control effect
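Read-out is firefly luciferase luminescence from an integrated reporter in P. falciparum, so falling signal marks reduced parasite growth. Infected erythrocytes were at 2% hematocrit and 0.1% parasitemia (final) in Albumax-supplemented RPMI 1640.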
Pf growth 96h = inhibits malaria parasite growth, 96 h; P. falciparum luciferase reporter growth, 96 h; Potency, µM (top dose mostly 28.7 µM), for inactives: at the top dose activity change, negative = inhibition, hits mostly inhibitors; 320,000 compounds, 6.9% hits; active = well fitted inhibition curve with a large enough effect; inconclusive = small, poorly fitted or top-dose-only effect, or another doubt; inactive = no such curve, though single readings can be large or run the other way; also: % is scaled to controls: 0 for no effect and ±100 for the full control effect
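Delayed-death screen, second-generation endpoint: infected erythrocytes, 2% hematocrit, 0.05% parasitemia final; 96 hours at 37 C, 5% CO2; luciferase detection reagent; luminescence decrease equals reduced growth.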
SARS PLP yeast = blocks SARS-CoV papain-like protease in a yeast assay | Potency, µM (highest dose often 32.9 µM), for inactives: top-dose activity, positive = growth rescue, usual class: activators | S. cerevisiae expressing SARS-CoV PLpro, growth rescue | 330,000 compounds, 0.19% hits; also: 0% is about no effect; nearly all actives have a fitted effect of over 55% in size
* hit, by the source's call; ? = inconclusive; · = no result given; [ ] = another dose, or the depositor's remark. The list is not random: actives were taken first. Their share in the collection is about 10%. Unless noted, calls follow the shape of the full dose curve. Potency is read from the fitted curve at half-maximal effect.

SMILES | NS1 function inh | Pf growth 48h | Pf growth 96h | SARS PLP yeast
Cc1cc(OCC(=O)Nc2ccccn2)c2c(C)cc(=O)oc2c1 | 12% | 19% | 35% | -6%
O=C(COc1ccc(Cl)cc1)NCCCNC(=O)c1ccncc1 | -6% | ? | -5% | 0%
CCN(CC)CC(=O)Nc1sc(C)cc1C(=O)c1ccccc1 | -4% | 3.3µM* | -12% | 8%
CN1CCN(C(=O)c2cc(Cl)cc(Cl)c2NC(=O)c2ccco2)CC1 | -3% | 12% | 33% | -1%
Cc1nc2oc3c(=O)[nH]cnc3c2c2c1COC(C)(C)C2 | 6% | ? | ? | -1%
COc1ccc(Cn2nnnc2C(CC(C)C)N2CCN(c3ccccc3)CC2)cc1 (stereo not drawn) | -104% | 7.4µM* | 12% | -21%
CC1=C(C(=O)OC2CCCCCCC2)C(c2cc3c(cc2Br)OCO3)CC(=O)N1 (stereo not drawn) | ? | 10µM* | · | -14%
COc1ccc2[nH]c(C)c(CCNc3ccc(C(F)(F)F)cc3[N+](=O)[O-])c2c1 | ? | ? | 15µM* | -16%
O=C(COc1ccccc1)Nc1ccccc1N1CCCCC1 | -46% | ? | 4% | -11%
Cc1cc(N2CCN(C(c3ccccc3)c3ccccc3)CC2)n2ncnc2n1 | -108% | -22% | -21% | ·
COc1cc(CC(=O)OCC(=O)NC2CCCCC2C)cc(OC)c1OC (stereo not drawn) | · | -3% | 42% | -7%
COc1ccc(N2CCN(C(c3ccccc3)c3nnnn3Cc3ccc(F)cc3)CC2)cc1 (stereo not drawn) | 5% | 9.3µM* | · | -3%
CCCCn1c(=O)n(CC(=O)NCc2ccc(C)cc2)c(=O)c2c1nc(CO)n2CCC | -5% | ? | 4.1µM* | 1%
CCn1cc(CN2CCC(n3nccc3NC(=O)CCCc3ccccc3)CC2)cn1 | -6% | ? | 4% | 8%
CCCc1cc(=O)oc2cc(C)cc(OCC(=O)Nc3ccccn3)c12 | 6% | 0.93µM* | 0.66µM* | -7%
CCN(C(=O)c1c(C)noc1C)c1c(N)n(Cc2ccccc2)c(=O)[nH]c1=O | · | 7% | 25% | -9%
COc1cc2c(cc1OC)C1OC(c3ccsc3)(C2)Oc2cc(C)oc(=O)c21 (stereo not drawn) | 22% | ? | 1.7µM* | 3%[6.58 µM]
COc1ccc(C)cc1NC(=O)COC(=O)CCC(=O)c1cccs1 | · | ? | -24% | -3%
Cc1ccc(N(C(=O)c2snc(C(N)=O)c2N)C(C(=O)NC2CCCC2)c2ccco2)cc1 (stereo not drawn) | 3% | 13µM* | 15% | 3%
O=C1NCCN/C1=C\C(=O)c1ccc(Cl)cc1 | -32% | 145% | 315% | -6%
CC1(NC(=O)Nc2cccc(Br)c2)CCS(=O)(=O)C1 (stereo not drawn) | · | · | · | 0%
COc1ccc(C(CNC(=O)c2cccc(S(=O)(=O)N3CCCC3)c2)N2CCCC2)cc1 (stereo not drawn) | · | ? | ? | 6%
O[C@@H](CNC[C@H](O)c1ccccc1)c1ccccc1 | -2% | 9.3µM* | 9.3µM* | -9%
Cn1c2c(c(=O)n(C)c1=O)C(C(F)(F)F)(C(F)(F)F)N=C(c1ccc(Cl)cc1)N2 | -143% | ? | 1.5µM* | -26%
C=CCc1c(Cl)nc(C)nc1NCc1ccccc1 | -30% | 6% | ? | 7%
SMILES | NS1 function inh | Pf growth 48h | Pf growth 96h | SARS PLP yeast
O=C(CC1S/C(=N/N=C/c2cccs2)NC1=O)Nc1ccc(Cl)cc1 (stereo not drawn) | 15% | -5% | 1.9µM* | -4%
CCNC(=O)CC1C(=O)N(c2ccc(F)cc2)C(=O)N1CCc1ccc(OC)cc1 (stereo not drawn) | 0% | 12% | 1% | -7%
COc1cccc(/C=N/NC(=O)c2ccc(N(C)S(=O)(=O)c3ccccc3)cc2)c1OC | · | ? | 43% | 1%
CN(C)CCCNC(=O)c1cc(Br)ccc1O | 2% | -4% | 0% | -1%
O=C(CSc1nnc(Cn2nnc(-c3ccccc3)n2)n1-c1ccccc1)Nc1ccc(F)cc1 | -15% | 9.3µM* | · | 5%
CCOC(=O)CC1=NN(c2ccccc2)C(=O)/C1=C\c1ccc(N(C)C)cc1 | -2% | ? | 5.9µM* | 19%
COc1ccc(N2CCN(C(=O)c3ccc4c(c3)[nH]c(=S)n3c5ccccc5nc43)CC2)cc1 | · | -12% | 13% | -1%
O=C(OCC(=O)N1CCN(c2ccccc2)CC1)C1CCCN1S(=O)(=O)c1ccc(Cl)cc1 (stereo not drawn) | · | 48% | 68% | 2%
COc1ccc(CN2CCNC(=O)C2CC(=O)NC2CCCCC2)c(OC)c1 (stereo not drawn) | -9% | -17% | 9.3µM* | 28%
COc1cccc(-c2nc(NCC3CCCO3)c3ccccc3n2)c1O (stereo not drawn) | 7% | 4% | -17% | -10%
CCOC(=O)c1c(C)[nH]c(C)c1S(=O)(=O)N(C)CC(=O)Nc1ccccc1OC | -9% | 10µM* | ? | -3%
Cc1cc(C)c2nc3c(c([C@H](O)C4CCCCN4)c2c1)CC/C3=C/c1ccc(Cl)cc1 (stereo partly drawn) | -15% | · | · | ·
CCCCSc1nnc(CNC(=O)C23CC4CC(CC(C4)C2)C3)n1Cc1ccccc1 | -29% | 13µM* | ? | 18%
Cc1cc(C(=O)CSc2ccccc2)cc(C)c1O | -7% | 60% | 78% | -4%
C=CCn1c(SCC(=O)Nc2cccc3ccccc23)nc(O)c(CC)c1=O | 13% | · | 9.3µM* | 4%
COc1ccc(CNc2nc(SCC(=O)NCc3ccco3)nc3ccccc23)cc1 | 0% | 9.3µM* | -17% | 27%
COc1ccccc1/C=C1\CCC(C2CCCC2)C1=O (stereo not drawn) | 3% | 57% | 15µM* | 5%
Cn1c(=O)c2[nH]c([C@@H]3CC(=O)C[C@H](c4nc5c([nH]4)c(=O)n(C)c(=O)n5C)N3)nc2n(C)c1=O | -5% | · | · | ·
COc1ccc(CCN2C(=O)c3cccc4c(C(=O)N5CCCCC5)ccc(c34)C2=O)cc1OC | 11% | ? | 8.3µM* | -13%
COc1ccc(C(=O)NC(C)c2nnc(SCc3ccc(Cl)c(Cl)c3)n2C)cc1 (stereo not drawn) | 5% | ? | 12µM* | -5%
COc1cccc(N(CC(=O)NCCSc2ccccn2)S(=O)(=O)c2ccccc2)c1 | -4% | 13µM* | 5% | 1%
O=C(c1ccc2c(=O)n(Cc3ccc4c(c3)OCO4)c(=O)[nH]c2c1)N1CCN(c2ccccc2)CC1 | 10% | -9% | 12µM* | -5%
CC1CC(=O)Nc2ccccc2N1C(=O)CN1CCN(c2ccccc2)CC1 (stereo not drawn) | · | -4% | -8% | 3%
CC1(C)Cc2nc3nc(SCC(=O)NCCc4ccccc4)n(-c4ccccc4)c(=O)c3cc2CO1 | 2% | ? | 4.1µM* | 7%
COc1ccc(S(=O)(=O)N2c3ccc(Cl)cc3[C@](O)(c3ccccc3Cl)[C@@H]2C(=O)N2CCC[C@H]2C(N)=O)cc1OC | · | ? | 9.5µM* | ·
CC1CCc2c(sc(NC(=O)C3c4ccccc4Oc4ccccc43)c2C(N)=O)C1 (stereo not drawn) | 14% | ? | 6.6µM* | 19%
